# Results as given in PubChem BioAssay (Tox21).
# Inconclusive results are not listed. A call without a number means that no potency is given here. Activity calls are given as the source filed them. Calls come from the whole dose curve; as a rule, active = well fitted activation curve with a large enough effect in the repeat runs; inconclusive = weak or mixed curves; inactive = flat fitted curve, though single readings scatter.
# Assay: A CellTox Green Cytotoxicity Assay to monitor cytotoxicity in HEK293 cells - 16 hour (AID 1224888); note: nearly all actives have a fitted effect of over 35% in size
# Settings: CellTox Green fluorescence; series mostly up to 76.8 µM
# From the text: National Center for Advancing Translational Sciences [NCATS]
# NIH Chemical Genomics Center [NCGC]
# U.S. Environmental Protection Agency [EPA]
# National Institutes of Environmental Health Sciences [NIEHS]
# National Toxicology Program [NTP]
# Cell-based models are critical for drug discovery. Determining the natural cytotoxic effects resulting from test compounds is an essential research activity. A CellTox Green Cytotoxicity Assay to monitor cytotoxicity in real time of continues cell culture during 40 hours of the compound treatment was used to screen Tox21 10K library compounds in Hek293 cells. CellTox Green Cytotoxicity Assay is a nonlytic, homogeneous, biofluorescent method to measure cytotoxicity in cell culture after experimental manipulation. The assay system uses a proprietary asymmetric cyanine dye that is excluded from viable cells but preferentially stains the dead cell's DNA. […] Viable cells produce no appreciable increases in fluorescence. Therefore, the fluorescence signal produced by the binding interaction with dead cell DNA is proportional to cytotoxicity.
# The mixture of Hek293 cell suspension and reagents were dispensed at 600cells/6 ul/well in 1536-well tissue culture treated black solid bottom plates using a Multidrop dispenser. After the assay plates were incubated at a 37 C/5% CO2 incubator for 5 hours, 23 nL of compounds dissolved in DMSO, positive and negative controls was transferred to the assay plate by a pintool work station. The plates were incubated at 37 C for 40 hours. The fluorescence intensity were measured at 0h, 8h, 16h, 24h, 32h and 40h time points using ViewLux plate reader during compound treatment.
row,SMILES,Potency
1,C=CC(=O)NCOCCCC,inactive
2,c1cnc2c(c1)ccc1cccnc12,inactive
3,C[n+]1ccn(CCO)c1,inactive
4,CC(=O)OCCC(C)C,inactive
5,O=C(O)Cc1c[nH]c2ccccc12,inactive
6,CCCCCCCCC(=O)O,inactive
7,C=C1C[C@]23C[C@@]1(O)CC[C@H]2[C@@]12C=C[C@H](O)[C@@](C)(C(=O)O1)[C@H]2[C@@H]3C(=O)O,inactive
8,C1CCCNCC1,inactive
9,CCCCCCCC(=O)O,inactive
10,CS(=O)(=O)c1ccc(Cl)cc1,inactive
11,OC[C@H]1O[C@@H](Oc2ccc(O)cc2)[C@H](O)[C@@H](O)[C@@H]1O,inactive
12,CC(CN1c2ccccc2Sc2ccccc21)N(C)C (stereo not given),inactive
13,CCCCCNCCCCC,inactive
14,NC1CCCCC1N (stereo not given),inactive
15,Cc1ccccc1C=O,inactive
16,O=C(c1ccccc1)c1ccc(O)c(O)c1O,inactive
17,COC(=O)/C=C\C(=O)OC,inactive
18,O=Cc1ccc(CO)o1,inactive
19,Cc1cc(C)c(O)c(C)c1,inactive
20,CCc1cccc(CC)c1N,inactive

row,SMILES,Potency
1,NC(N)=S,inactive
2,COc1ccccc1[N+](=O)[O-],inactive
3,COc1cc(NC(=O)CC(C)=O)c(OC)cc1Cl,inactive
4,CCc1cccc(O)c1,inactive
5,COc1ccc([C@@H]2CC(=O)c3c(O)cc(O[C@@H]4O[C@H](CO[C@@H]5O[C@@H](C)[C@H](O)[C@@H](O)[C@H]5O)[C@@H](O)[C@H](O)[C@H]4O)cc3O2)cc1OC,inactive
6,CCCCCCC(=O)O,inactive
7,CC(C)=CCC/C(C)=C/C=O,inactive
8,CCn1cc(C(=O)O)c(=O)c2cc3c(cc21)OCO3,inactive
9,Cc1ccc(C(C)C)cc1,inactive
10,CCCCC(=O)O,inactive
11,O=C1CCCCCCCCCCC1,inactive
12,COc1c2ccoc2cc2oc(=O)ccc12,inactive
13,CCN(CC)CCNC(=O)c1ccc(N)cc1,inactive
14,CCCCCC(C)=O,inactive
15,Cc1ccc([N+](=O)[O-])cc1N,inactive
16,NC(=O)c1ncn([C@@H]2O[C@H](CO)[C@@H](O)[C@H]2O)n1,inactive
17,Oc1ccc(Cc2ccccc2O)cc1,inactive
18,CN=C(NC#N)NCCSCc1nc[nH]c1C,inactive
19,CC(=O)CC(=O)N(C)C,inactive
20,OCc1ccc(Cl)cc1Cl,inactive
